PubChem BioAssay (NCATS)
Inconclusive results are not listed. The source made the active and inactive calls. Unless noted, calls follow the shape of the dose curve; as a rule, active = well fitted curve in the direction sought with a large enough effect; inconclusive = small, poorly fitted or top-dose-only effect, or another doubt; inactive = no such curve, though single readings can be large; an effect the other way counts as inactive or inconclusive.

biological target: D(1A) dopamine receptor (Homo sapiens) (UniProt P21728); assay: HTS Assay for Allosteric Agonists of the Human D1 Dopamine Receptor: Primary Screen for Antagonists (AID 488983); conditions: D1 receptor cell assay, antagonist mode, qHTS titration; series mostly up to 41.8 µM; activity change, negative = inhibition: at the top concentration;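 also: calcium flux response to an EC80 dopamine challenge measured with no-wash dye; % is scaled to controls: 0 for no effect and ±100 for the full control effect; nearly all actives have a fitted effect of over 65% in size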
Sequence (P21728 whole entry, looked up): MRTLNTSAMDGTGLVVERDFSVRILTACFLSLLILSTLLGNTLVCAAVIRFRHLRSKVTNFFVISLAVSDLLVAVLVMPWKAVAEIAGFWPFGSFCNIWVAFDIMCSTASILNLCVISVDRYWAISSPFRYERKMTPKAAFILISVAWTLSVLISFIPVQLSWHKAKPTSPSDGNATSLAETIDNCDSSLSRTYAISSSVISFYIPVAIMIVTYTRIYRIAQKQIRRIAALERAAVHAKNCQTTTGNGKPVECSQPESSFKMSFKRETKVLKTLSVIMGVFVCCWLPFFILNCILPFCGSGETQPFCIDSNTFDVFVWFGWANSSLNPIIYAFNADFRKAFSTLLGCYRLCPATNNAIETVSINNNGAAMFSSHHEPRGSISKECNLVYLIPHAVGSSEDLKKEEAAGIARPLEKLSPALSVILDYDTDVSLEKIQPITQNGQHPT
Excerpt: Dopamine receptors (DARs) are involved in the etiology and/or therapy of a number of neuropsychiatric and endocrine disorders. For instance, all receptor-based antiparkinsonian drugs work via stimulating the […] DAR subtype whereas all FDA-approved antipsychotic agents are antagonists of this receptor. […] There are three different types of allosteric modulators that we are seeking, two of which will stimulate or augment receptor signaling, allosteric agonists and potentiators, while the third, allosteric antagonists, will attenuate receptor signaling. The present primary screening assay measures compound agonism by tracking calcium flux in a […], inducible Hek293 Trex D1 cell line.
Freshly passaged cells are plated in 1536 well black, clear bottom plates at a density of 4000 cells/well in 3 ul of complete media containing 1x tetracycline inducer. After an overnight incubation at 30 C in 5% CO2, cells are loaded with 2 ul of the no wash Calcium Assay Kit (ABD Bioquest) and incubated at room temperature for 30 to 90 minutes. A 10 cycle (1 second/cycle) baseline measurement is taken and then the FDSS online 1536 pintool delivers 23 nl of compound library (as well as dopamine controls) to the plate. The plate is measured for kinetically at 1 cycle/sec for 180 seconds and is considered to be the agonist portion of the assay (eg, compounds which activate a positive calcium response during this portion are flagged as potential agonists). Following the 180 second read, 1 ul of an EC80 of dopamine is delivered by an onboard pipette head. Measurements are taken kinetically for an additional 180 seconds.

Row | SMILES | activity change, negative = inhibition
1 | CN[C@H](CC(C)C)C(=O)N[C@H]1C(=O)N[C@@H](CC(N)=O)C(=O)N[C@@H]2C(=O)N[C@H]3C(=O)N[C@H](C(=O)N[C@H](C(=O)O)c4cc(O)cc(O)c4-c4cc3ccc4O)[C@H](O)c3ccc(c(Cl)c3)Oc3cc2cc(c3O[C@@H]2O[C@H](CO)[C@@H](O)[C@H](O)[C@@H]2O[C@H]2C[C@](C)(N)[C@H](O)[C@H](C)O2)Oc2ccc(cc2Cl)[C@H]1O | -1.62% (inactive)
2 | O=c1[nH]c(=O)n([C@H]2C[C@@H](O)[C@@H](CO)O2)cc1C=CBr | 5.51% (inactive)
3 | COc1ccc2cc([S+]([O-])Cc3ncc(C)c(OC)c3C)nc2c1 | -11.8% (inactive)

biological target: ATP-dependent 6-phosphofructokinase (Trypanosoma brucei brucei) (UniProt O15648); assay: qHTS Assay to Find Inhibitors of T. brucei phosphofructokinase: hit validation (AID 492961);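 also: luminescence reports ADP formed as PFK phosphorylates fructose-6-phosphate with ATP; % is scaled to controls: 0 for no effect and ±100 for the full control effect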; conditions: T. brucei PFK, ADP-Glo luminescence; series mostly up to 51.4 µM; activity change, negative = inhibition: at the top concentration
Sequence (O15648 whole entry, looked up): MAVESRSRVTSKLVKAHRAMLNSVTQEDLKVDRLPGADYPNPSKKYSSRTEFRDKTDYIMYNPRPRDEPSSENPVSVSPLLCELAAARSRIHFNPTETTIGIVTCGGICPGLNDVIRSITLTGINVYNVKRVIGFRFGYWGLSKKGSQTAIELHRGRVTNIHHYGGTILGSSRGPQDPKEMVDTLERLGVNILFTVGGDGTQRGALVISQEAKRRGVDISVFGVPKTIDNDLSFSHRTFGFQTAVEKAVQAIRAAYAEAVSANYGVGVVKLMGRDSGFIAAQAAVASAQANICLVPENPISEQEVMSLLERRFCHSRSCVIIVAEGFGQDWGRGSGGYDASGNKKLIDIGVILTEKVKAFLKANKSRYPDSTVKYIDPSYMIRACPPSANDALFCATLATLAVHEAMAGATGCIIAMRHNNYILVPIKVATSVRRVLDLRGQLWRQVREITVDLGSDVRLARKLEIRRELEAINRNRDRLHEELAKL
How it was run: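 In this biochemical qHTS validation, titrated compounds were tested against 1.25 nM PFK with 0.1 mM ATP and 0.5 mM F6P. Percent activity came from controls lacking or containing enzyme.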

Row | SMILES | activity change, negative = inhibition
4 | COc1ccc2c(c1OC)C(=O)OC2[C@H]1c2c(cc3c(c2OC)OCO3)CCN1C (stereo not given in full) | 1.49% (inactive)
5 | CCC(C(=O)O)C1CCC(C)C(C(C)C(O)C(C)C(=O)C(CC)C2OC3(C=CC(O)[C@@]4(CC[C@](C)(C5CC[C@@](O)(CC)C(C)O5)O4)O3)C(C)CC2C)O1 (stereo not given in full) | 5.01% (inactive)
6 | OCC(O)C(O)C(O)CO (stereo not given) | 1.11% (inactive)
7 | CCCCCCCCCCCC(CC1OC(=O)C1CCCCCC)OC(=O)C(CC(C)C)NC=O (stereo not given) | 3.01% (inactive)
8 | COc1ccc([C@@H]2CNC(=O)C2)cc1OC1CCCC1 | 2.01% [at 24.3 µM] (inactive)
9 | Nc1nc2c(c(=O)[nH]1)N(C=O)[C@H](CNc1ccc(C(=O)N[C@@H](CCC(=O)O)C(=O)O)cc1)CN2 | 1.91% [at 24.3 µM] (inactive)

tested on: not listed separately; assay: Validation screen for small molecules that induce genotoxicity in human embryonic kidney (HEK293T) cells expressing luciferase-tagged ELG1 (AID 493106); conditions: luminescence; series mostly up to 46.1 µM; activity change, positive = ELG1 induction: at the top concentration; also: 0% is about no effect
How it was run: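 Luminescence from an ELG1-luciferase fusion serves as the read-out, rising when genetic stress elevates ELG1 protein. HEK293T reporter cells (2,000 per well) received 23 nL compound, incubated 16 hr at 37 °C, then ONE-Glo for 30 min at room temperature.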

Row | SMILES | activity change, positive = ELG1 induction
10 | CN[C@H](CC(C)C)C(=O)N[C@H]1C(=O)N[C@@H](CC(N)=O)C(=O)N[C@@H]2C(=O)N[C@H]3C(=O)N[C@H](C(=O)N[C@H](C(=O)O)c4cc(O)cc(O)c4-c4cc3ccc4O)[C@H](O)c3ccc(c(Cl)c3)Oc3cc2cc(c3O[C@@H]2O[C@H](CO)[C@@H](O)[C@H](O)[C@@H]2O[C@H]2C[C@](C)(N)[C@H](O)[C@H](C)O2)Oc2ccc(cc2Cl)[C@H]1O | -4.15% (inactive)
11 | O=c1[nH]c(=O)n([C@H]2C[C@@H](O)[C@@H](CO)O2)cc1C=CBr | -4.78% (inactive)
12 | COc1ccc2cc([S+]([O-])Cc3ncc(C)c(OC)c3C)nc2c1 | -8.79% (inactive)

biological target: ATPase family AAA domain-containing protein 5 (Homo sapiens) (UniProt Q96QE3); assay: Validation screen for small molecules that inhibit ELG1-dependent DNA repair in human embryonic kidney (HEK293T) cells expressing luciferase-tagged ELG1 (AID 493107); conditions: HEK293T ELG1-luciferase level, luminescence, 5-fluorouridine co-treatment, 16 h; series mostly up to 46.1 µM; activity change, negative = decrease: at the top concentration;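 also: cells co-treated with the DNA-damaging agent 5-fluorouridine alongside compound; % is scaled to controls: 0 for no effect and ±100 for the full control effect; inhibitors lower the ELG1-luciferase luminescence signal; nearly all actives have a fitted effect of over 70% in size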
Sequence (Q96QE3 whole entry, looked up, the tested form may be a part): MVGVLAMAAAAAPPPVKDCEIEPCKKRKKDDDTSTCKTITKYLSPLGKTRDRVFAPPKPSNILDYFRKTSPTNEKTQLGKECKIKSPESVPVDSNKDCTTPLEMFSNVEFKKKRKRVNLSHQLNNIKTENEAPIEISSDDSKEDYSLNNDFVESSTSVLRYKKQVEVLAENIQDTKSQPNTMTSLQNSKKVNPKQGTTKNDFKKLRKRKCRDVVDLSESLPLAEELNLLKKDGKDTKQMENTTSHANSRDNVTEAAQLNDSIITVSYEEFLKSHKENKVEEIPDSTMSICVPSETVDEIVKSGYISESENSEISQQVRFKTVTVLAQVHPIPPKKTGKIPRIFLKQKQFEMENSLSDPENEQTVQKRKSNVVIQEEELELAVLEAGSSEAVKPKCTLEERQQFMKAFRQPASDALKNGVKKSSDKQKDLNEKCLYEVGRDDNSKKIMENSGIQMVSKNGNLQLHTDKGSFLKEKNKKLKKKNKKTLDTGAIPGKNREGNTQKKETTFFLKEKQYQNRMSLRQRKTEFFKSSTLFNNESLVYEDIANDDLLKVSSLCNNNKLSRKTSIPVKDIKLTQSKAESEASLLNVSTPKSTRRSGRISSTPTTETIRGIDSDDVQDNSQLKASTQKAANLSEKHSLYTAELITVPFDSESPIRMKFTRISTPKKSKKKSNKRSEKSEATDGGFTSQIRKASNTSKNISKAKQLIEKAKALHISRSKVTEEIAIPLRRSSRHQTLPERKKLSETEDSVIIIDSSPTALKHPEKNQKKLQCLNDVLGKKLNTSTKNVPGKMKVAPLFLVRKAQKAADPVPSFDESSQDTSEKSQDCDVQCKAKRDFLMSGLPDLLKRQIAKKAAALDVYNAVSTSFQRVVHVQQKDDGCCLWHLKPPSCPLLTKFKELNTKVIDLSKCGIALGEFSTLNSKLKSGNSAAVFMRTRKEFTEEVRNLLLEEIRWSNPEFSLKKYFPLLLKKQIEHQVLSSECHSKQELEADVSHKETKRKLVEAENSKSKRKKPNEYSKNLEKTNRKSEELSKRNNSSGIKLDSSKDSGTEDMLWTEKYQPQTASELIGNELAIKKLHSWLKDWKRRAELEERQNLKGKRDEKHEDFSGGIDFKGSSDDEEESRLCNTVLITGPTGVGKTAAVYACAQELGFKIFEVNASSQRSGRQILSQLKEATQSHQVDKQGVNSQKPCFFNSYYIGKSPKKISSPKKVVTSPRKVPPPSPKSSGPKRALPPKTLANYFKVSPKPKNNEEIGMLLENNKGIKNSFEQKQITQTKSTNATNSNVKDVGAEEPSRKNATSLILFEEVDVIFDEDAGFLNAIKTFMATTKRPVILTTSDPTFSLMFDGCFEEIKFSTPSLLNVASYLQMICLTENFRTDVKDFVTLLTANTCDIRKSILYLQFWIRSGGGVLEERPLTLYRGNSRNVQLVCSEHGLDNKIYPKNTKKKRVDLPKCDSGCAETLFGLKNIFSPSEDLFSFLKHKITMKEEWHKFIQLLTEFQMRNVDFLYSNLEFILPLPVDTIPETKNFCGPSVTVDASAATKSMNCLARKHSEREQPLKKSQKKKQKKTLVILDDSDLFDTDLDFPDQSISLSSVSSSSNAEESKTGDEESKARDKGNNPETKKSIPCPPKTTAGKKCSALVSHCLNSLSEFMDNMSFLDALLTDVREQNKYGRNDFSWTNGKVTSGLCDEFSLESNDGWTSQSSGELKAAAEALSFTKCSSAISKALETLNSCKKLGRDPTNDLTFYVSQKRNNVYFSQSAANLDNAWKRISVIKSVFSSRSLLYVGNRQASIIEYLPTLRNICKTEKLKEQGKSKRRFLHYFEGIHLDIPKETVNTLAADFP
Excerpt: NIH Molecular Libraries Probe Production Network [MLPCN]
NIH Chemical Genomics Center [NCGC]
Assay Provider: Kyungjae Myung, NHGRI, NIH
Keywords: MLPCN, qHTS, NCGC, genotoxicity, cancer
Cancer cells divide rapidly compared to normal cells in the body. During cell division, cancer cells need to duplicate their genome by DNA replication. The failure of genome duplication leads to cancer cells' death. Therefore, inhibitors of DNA replication could specifically kill cancer cells. Based on this concept, many chemotherapeutic agents were developed and have been used to treat cancer patients. However, there are a limited number of agents available in the clinical setting, and some of those that do exist have low efficacy and severe side effects. Therefore, if we can find the compounds that effectively block DNA replication either by directly damaging DNA or by inhibiting other cellular mechanisms, the options for cancer treatment will be broadened. With this in mind, we developed a quantitative high-throughput ELG1-luciferase reporter gene assay. Small molecules that specifically block ELG1 function in response to DNA damage can be identified by monitoring the suppression of luciferase activity. Since ELG1 defines a pathway for repairing DNA damage, agents blocking ELG1 function can be used to sensitize cancer cells to chemotherapeutic agents whose mechanism of action involves the induction of DNA damage.
For genotoxicity screening, 2,000 cells in 4 uL/well were dispensed into white, solid-bottom 1536-well plates using a solenoid-based dispenser. Following transfer of 1 uL 5-Fluorouridine and 23 nL compound or DMSO vehicle by a pin tool, the plates were incubated 16 hr at 37 °C and 5% CO2. 5 ul ONE-Glo (Promega) was then added to each plate and following a 30 min incubation at room temperature, luciferase activity was quantified on a ViewLux CCD-based plate reader.

Row | SMILES | activity change, negative = decrease
13 | CN[C@H](CC(C)C)C(=O)N[C@H]1C(=O)N[C@@H](CC(N)=O)C(=O)N[C@@H]2C(=O)N[C@H]3C(=O)N[C@H](C(=O)N[C@H](C(=O)O)c4cc(O)cc(O)c4-c4cc3ccc4O)[C@H](O)c3ccc(c(Cl)c3)Oc3cc2cc(c3O[C@@H]2O[C@H](CO)[C@@H](O)[C@H](O)[C@@H]2O[C@H]2C[C@](C)(N)[C@H](O)[C@H](C)O2)Oc2ccc(cc2Cl)[C@H]1O | 4.4% (inactive)
14 | O=c1[nH]c(=O)n([C@H]2C[C@@H](O)[C@@H](CO)O2)cc1C=CBr | -1.55% (inactive)
15 | COc1ccc2cc([S+]([O-])Cc3ncc(C)c(OC)c3C)nc2c1 | -0.392% (inactive)

tested on: not listed separately; assay: Nrf2 qHTS screen for inhibitors: Validation (AID 493153; active = well fitted inhibition curve with a large enough effect in the main read-out, with a control signal flat, not every such curve was filed as active;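 as to activity change, negative = inhibition: A549 cells with ARE-driven firefly luciferase reporter reporting Nrf2 activity; % of control where 0% means no effect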); conditions: A549 ARE-Fluc reporter, 18-24 h; viability change: measured here: cytotoxicity max response; luciferase luminescence, at 46.1 µM (top of the series); activity change, negative = inhibition: at the top concentration
How it was run: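 Luminescence from an ARE-firefly luciferase reporter in A549 cells gives Nrf2 inhibition; an earlier CellTiter-Fluor fluorescent read flags cytotoxicity. Cells in 5% FBS OPTI-MEM received compound dilution series for 18-24 h at 37°C.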

Row | SMILES | activity change, negative = inhibition | viability change [%]
16 | CN[C@H](CC(C)C)C(=O)N[C@H]1C(=O)N[C@@H](CC(N)=O)C(=O)N[C@@H]2C(=O)N[C@H]3C(=O)N[C@H](C(=O)N[C@H](C(=O)O)c4cc(O)cc(O)c4-c4cc3ccc4O)[C@H](O)c3ccc(c(Cl)c3)Oc3cc2cc(c3O[C@@H]2O[C@H](CO)[C@@H](O)[C@H](O)[C@@H]2O[C@H]2C[C@](C)(N)[C@H](O)[C@H](C)O2)Oc2ccc(cc2Cl)[C@H]1O | 1.47% (inactive) | -4.03
17 | O=c1[nH]c(=O)n([C@H]2C[C@@H](O)[C@@H](CO)O2)cc1C=CBr | -8.03% (inactive) | 1.21
18 | COc1ccc2cc([S+]([O-])Cc3ncc(C)c(OC)c3C)nc2c1 | -9.74% (inactive) | -3.22

tested on: not listed separately; assay: qHTS for Inhibitors of Cell Surface uPA Generation: Validation Assay (AID 493164); conditions: mouse cells, plasminogen activation; series mostly up to 38.3 µM; activity change: at the top concentration; also: 0% is about no effect
How it was run: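 RAW 264.7 cells (4000/well) were plated overnight, then exposed for 18 h at 37 C, 5% CO2 to compounds in a 7-point 1:5 titration (2.45 nM–38.3 uM final). Intracellular ATP was read by ATP-Lite luminescence.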

Row | SMILES | activity change
19 | CN[C@H](CC(C)C)C(=O)N[C@H]1C(=O)N[C@@H](CC(N)=O)C(=O)N[C@@H]2C(=O)N[C@H]3C(=O)N[C@H](C(=O)N[C@H](C(=O)O)c4cc(O)cc(O)c4-c4cc3ccc4O)[C@H](O)c3ccc(c(Cl)c3)Oc3cc2cc(c3O[C@@H]2O[C@H](CO)[C@@H](O)[C@H](O)[C@@H]2O[C@H]2C[C@](C)(N)[C@H](O)[C@H](C)O2)Oc2ccc(cc2Cl)[C@H]1O | -0.718% (inactive)
20 | O=c1[nH]c(=O)n([C@H]2C[C@@H](O)[C@@H](CO)O2)cc1C=CBr | -0.0667% (inactive)
21 | COc1ccc2cc([S+]([O-])Cc3ncc(C)c(OC)c3C)nc2c1 | -0.0067% (inactive)

biological target: Peptidyl-prolyl cis-trans isomerase NIMA-interacting 1 (Homo sapiens) (UniProt Q13526); assay: qHTS Validation Assay to Find Inhibitors of Pin1 (AID 504536; active = well fitted inhibition curve with a large enough effect in the polarisation, with a control signal flat, not every such curve was filed as active; the % refers to the polarisation;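 also: 0% = full Pin1 enzyme wells and -100% = no-enzyme wells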); conditions: Pin1 fluorescence polarization peptide binding assay; series mostly up to 57.5 µM; activity, negative = inhibition: at the top concentration
Sequence (Q13526 whole entry, looked up): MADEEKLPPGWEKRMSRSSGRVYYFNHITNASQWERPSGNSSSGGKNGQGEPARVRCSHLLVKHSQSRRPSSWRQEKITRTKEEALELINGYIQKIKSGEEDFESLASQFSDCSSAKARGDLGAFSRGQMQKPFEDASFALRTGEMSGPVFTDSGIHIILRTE
How it was run: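 Fluorescence polarization competition: compounds (titration) displace HiFluor-488-labeled Pin1-1b peptide from Pin1 (0.3 uM final) in pH 7.5 HEPES buffer with DTT, 10 min at room temperature; %Activity normalized to no-enzyme wells, curves fitted.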

Row | SMILES | activity, negative = inhibition
22 | CN[C@H](CC(C)C)C(=O)N[C@H]1C(=O)N[C@@H](CC(N)=O)C(=O)N[C@@H]2C(=O)N[C@H]3C(=O)N[C@H](C(=O)N[C@H](C(=O)O)c4cc(O)cc(O)c4-c4cc3ccc4O)[C@H](O)c3ccc(c(Cl)c3)Oc3cc2cc(c3O[C@@H]2O[C@H](CO)[C@@H](O)[C@H](O)[C@@H]2O[C@H]2C[C@](C)(N)[C@H](O)[C@H](C)O2)Oc2ccc(cc2Cl)[C@H]1O | 2.12% (inactive)
23 | O=c1[nH]c(=O)n([C@H]2C[C@@H](O)[C@@H](CO)O2)cc1C=CBr | -8.17% (inactive)
24 | COc1ccc2cc([S+]([O-])Cc3ncc(C)c(OC)c3C)nc2c1 | -8.65% (inactive)

biological target: Phosphoglycerate kinase, glycosomal (Trypanosoma brucei brucei) (UniProt P07378); assay: qHTS Validation Assay to Find Inhibitors of Phosphoglycerate Kinase (AID 504547); conditions: enzymatic PGK inhibition, coupled luminescence read-out; series mostly up to 57.5 µM; activity, negative = inhibition: at the top concentration;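 also: control wells lack PGK and mark full inhibition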
Sequence (P07378 whole entry, looked up): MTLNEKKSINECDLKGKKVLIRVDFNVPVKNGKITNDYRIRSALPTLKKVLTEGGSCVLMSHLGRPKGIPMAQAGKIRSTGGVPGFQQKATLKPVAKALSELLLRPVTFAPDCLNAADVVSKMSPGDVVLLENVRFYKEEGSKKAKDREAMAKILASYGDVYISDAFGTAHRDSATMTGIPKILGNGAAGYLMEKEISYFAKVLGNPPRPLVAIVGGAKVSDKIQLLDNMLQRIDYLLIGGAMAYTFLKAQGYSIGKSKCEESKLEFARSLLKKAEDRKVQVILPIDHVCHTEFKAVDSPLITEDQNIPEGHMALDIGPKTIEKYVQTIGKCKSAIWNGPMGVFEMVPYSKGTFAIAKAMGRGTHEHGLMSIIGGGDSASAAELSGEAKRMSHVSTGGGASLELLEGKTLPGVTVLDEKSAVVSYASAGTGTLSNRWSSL
How it was run: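 Inhibition of the enzyme is judged by a Kinase-Glo Plus luminescent signal following a one-hour incubation at room temperature. Because 1,3-BPG is unstable, it is made in situ by GAPDH at 100nM final; no-PGK wells define the baseline.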

Row | SMILES | activity, negative = inhibition
25 | CN[C@H](CC(C)C)C(=O)N[C@H]1C(=O)N[C@@H](CC(N)=O)C(=O)N[C@@H]2C(=O)N[C@H]3C(=O)N[C@H](C(=O)N[C@H](C(=O)O)c4cc(O)cc(O)c4-c4cc3ccc4O)[C@H](O)c3ccc(c(Cl)c3)Oc3cc2cc(c3O[C@@H]2O[C@H](CO)[C@@H](O)[C@H](O)[C@@H]2O[C@H]2C[C@](C)(N)[C@H](O)[C@H](C)O2)Oc2ccc(cc2Cl)[C@H]1O | 3.42% (inactive)
26 | O=c1[nH]c(=O)n([C@H]2C[C@@H](O)[C@@H](CO)O2)cc1C=CBr | 3.71% (inactive)
27 | COc1ccc2cc([S+]([O-])Cc3ncc(C)c(OC)c3C)nc2c1 | 5.66% (inactive)
